We go through 75 targets from the supplement of paper PMC10382584, “Macrocyclization of linear molecules by deep learning to facilitate macrocyclic drug candidates discovery” (Nature Communications, 2023).

Compound in this test: Cc1cnc(Nc2ccc(OCCN3CCCC3)cc2)nc1Nc1cccc(S(=O)(=O)NC(C)(C)C)c1 [Fedratinib]
The test can be described thus: percent of DMSO control binding (KINOMEscan); higher = weaker binding / less inhibition; extreme values may be limits of the assay. As to conditions: concentration: 100 nM.

UniProt Q16513, sequence (Q16513 whole entry, looked up): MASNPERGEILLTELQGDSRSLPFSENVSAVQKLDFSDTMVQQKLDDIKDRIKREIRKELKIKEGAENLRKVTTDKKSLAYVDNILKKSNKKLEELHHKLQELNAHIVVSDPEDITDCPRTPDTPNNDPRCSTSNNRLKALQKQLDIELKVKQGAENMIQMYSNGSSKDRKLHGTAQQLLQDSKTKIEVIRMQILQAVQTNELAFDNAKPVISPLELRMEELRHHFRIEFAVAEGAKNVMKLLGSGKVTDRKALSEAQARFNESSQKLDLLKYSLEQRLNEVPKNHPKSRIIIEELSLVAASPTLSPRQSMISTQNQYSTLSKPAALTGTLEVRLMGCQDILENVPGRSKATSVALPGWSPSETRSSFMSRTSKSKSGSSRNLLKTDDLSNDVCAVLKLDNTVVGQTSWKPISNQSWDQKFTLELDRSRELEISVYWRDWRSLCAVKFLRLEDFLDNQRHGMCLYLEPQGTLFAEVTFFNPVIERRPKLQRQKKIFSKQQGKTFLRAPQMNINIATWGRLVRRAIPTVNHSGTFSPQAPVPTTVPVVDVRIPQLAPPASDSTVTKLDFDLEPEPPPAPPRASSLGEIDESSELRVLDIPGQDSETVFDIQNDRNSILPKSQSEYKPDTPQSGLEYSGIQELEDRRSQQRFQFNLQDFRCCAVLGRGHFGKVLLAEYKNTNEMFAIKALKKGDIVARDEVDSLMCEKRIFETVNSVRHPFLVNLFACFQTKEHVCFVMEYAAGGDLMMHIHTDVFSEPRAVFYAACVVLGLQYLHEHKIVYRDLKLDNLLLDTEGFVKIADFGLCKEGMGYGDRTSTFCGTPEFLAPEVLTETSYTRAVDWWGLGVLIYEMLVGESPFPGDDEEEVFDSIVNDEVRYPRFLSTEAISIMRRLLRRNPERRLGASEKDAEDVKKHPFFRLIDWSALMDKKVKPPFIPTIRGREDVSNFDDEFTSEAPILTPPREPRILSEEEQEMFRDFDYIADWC
UniProt Q02750, sequence (Q02750 whole entry): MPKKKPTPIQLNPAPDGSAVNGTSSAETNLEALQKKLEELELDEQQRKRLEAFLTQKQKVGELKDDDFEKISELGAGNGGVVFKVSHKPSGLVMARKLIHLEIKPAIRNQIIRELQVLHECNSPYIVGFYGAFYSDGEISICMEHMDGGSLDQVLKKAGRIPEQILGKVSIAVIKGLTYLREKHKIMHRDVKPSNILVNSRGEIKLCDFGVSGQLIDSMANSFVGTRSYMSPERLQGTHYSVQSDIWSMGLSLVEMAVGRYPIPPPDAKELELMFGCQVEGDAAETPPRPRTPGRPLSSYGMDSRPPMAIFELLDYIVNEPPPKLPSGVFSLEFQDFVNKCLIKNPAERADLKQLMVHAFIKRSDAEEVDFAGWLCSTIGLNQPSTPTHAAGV
UniProt P27037, sequence (P27037 whole entry): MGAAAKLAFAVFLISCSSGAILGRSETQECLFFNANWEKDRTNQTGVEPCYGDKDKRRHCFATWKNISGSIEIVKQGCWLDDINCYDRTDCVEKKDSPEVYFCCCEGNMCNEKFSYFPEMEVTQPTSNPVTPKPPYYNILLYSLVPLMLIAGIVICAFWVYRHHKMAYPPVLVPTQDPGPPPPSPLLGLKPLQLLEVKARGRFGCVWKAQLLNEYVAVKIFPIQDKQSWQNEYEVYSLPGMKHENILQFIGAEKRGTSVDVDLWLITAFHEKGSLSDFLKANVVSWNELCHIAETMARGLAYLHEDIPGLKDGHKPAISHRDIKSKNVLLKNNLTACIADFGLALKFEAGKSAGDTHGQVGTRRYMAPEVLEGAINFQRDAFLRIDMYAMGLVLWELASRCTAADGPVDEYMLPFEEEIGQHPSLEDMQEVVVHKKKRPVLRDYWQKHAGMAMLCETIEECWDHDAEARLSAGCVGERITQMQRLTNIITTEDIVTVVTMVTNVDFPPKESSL
UniProt P17948, sequence (P17948 whole entry): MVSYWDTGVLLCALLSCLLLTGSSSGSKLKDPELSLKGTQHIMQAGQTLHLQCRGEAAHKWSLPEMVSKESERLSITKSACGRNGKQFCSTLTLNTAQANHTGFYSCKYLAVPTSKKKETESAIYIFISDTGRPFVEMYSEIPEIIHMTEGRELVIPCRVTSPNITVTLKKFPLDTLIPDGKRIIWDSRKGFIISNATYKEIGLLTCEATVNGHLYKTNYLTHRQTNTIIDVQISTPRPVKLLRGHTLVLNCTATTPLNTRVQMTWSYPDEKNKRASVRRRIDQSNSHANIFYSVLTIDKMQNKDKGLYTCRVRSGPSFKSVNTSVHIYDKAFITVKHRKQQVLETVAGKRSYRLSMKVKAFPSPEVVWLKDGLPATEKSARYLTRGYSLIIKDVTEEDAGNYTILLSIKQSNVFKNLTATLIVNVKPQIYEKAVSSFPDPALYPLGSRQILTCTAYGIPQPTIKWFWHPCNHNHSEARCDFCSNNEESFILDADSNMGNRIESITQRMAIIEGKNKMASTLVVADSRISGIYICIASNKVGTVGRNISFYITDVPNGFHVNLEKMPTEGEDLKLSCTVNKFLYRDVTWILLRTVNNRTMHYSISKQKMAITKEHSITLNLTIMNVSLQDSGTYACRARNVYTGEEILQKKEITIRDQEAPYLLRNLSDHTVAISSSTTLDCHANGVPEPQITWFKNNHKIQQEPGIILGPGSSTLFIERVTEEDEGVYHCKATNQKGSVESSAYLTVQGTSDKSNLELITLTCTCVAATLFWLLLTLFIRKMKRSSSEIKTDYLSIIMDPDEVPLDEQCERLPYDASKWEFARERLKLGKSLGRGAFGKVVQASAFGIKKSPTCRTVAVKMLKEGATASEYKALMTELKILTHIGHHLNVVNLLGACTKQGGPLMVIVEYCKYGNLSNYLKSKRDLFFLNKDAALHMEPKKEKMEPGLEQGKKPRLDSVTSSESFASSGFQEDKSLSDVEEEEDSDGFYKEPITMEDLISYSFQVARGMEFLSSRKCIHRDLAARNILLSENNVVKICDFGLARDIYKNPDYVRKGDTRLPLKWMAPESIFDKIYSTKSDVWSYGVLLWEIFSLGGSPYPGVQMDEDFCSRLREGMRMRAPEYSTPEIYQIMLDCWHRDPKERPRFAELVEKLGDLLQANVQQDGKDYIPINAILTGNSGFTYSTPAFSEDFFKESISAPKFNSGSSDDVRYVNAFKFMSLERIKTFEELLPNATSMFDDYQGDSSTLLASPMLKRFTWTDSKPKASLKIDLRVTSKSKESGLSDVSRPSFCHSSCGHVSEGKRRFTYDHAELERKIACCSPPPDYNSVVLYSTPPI
UniProt O60331, sequence (O60331 whole entry): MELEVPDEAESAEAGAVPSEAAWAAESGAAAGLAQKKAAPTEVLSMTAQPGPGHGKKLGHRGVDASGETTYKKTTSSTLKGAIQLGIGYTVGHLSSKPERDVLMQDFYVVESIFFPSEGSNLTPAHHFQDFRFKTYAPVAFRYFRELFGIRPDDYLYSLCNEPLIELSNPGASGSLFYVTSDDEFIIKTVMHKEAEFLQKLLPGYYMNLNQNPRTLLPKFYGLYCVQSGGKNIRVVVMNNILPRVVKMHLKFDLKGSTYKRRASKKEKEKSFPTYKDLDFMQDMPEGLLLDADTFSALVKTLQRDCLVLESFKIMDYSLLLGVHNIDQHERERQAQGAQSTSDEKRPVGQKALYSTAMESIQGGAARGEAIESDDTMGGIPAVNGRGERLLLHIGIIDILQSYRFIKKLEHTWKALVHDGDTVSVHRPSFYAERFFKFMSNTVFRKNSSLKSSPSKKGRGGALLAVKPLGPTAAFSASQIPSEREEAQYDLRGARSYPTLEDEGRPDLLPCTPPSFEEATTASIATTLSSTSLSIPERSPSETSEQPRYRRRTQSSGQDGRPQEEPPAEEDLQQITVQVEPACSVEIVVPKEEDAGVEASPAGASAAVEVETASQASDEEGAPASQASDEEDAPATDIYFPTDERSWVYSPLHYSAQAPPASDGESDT
UniProt Q13976, sequence (Q13976 whole entry): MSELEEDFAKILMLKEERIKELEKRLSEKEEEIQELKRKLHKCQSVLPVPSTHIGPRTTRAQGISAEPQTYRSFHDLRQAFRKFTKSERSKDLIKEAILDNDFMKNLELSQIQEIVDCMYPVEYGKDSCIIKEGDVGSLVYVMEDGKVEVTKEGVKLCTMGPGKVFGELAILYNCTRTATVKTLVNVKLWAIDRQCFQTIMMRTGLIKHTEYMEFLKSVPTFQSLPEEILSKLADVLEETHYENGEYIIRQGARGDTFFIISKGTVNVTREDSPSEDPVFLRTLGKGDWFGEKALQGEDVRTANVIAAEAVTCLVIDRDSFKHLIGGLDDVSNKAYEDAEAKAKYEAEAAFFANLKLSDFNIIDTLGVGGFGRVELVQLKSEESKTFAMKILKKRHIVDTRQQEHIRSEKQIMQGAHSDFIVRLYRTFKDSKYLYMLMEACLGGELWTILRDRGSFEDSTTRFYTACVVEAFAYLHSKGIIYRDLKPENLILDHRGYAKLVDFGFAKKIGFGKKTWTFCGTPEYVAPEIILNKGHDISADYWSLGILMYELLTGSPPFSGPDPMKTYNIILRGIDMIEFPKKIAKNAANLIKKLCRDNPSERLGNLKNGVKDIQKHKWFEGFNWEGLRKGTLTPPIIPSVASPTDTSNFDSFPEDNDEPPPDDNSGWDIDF
UniProt Q96Q40, sequence (Q96Q40 whole entry): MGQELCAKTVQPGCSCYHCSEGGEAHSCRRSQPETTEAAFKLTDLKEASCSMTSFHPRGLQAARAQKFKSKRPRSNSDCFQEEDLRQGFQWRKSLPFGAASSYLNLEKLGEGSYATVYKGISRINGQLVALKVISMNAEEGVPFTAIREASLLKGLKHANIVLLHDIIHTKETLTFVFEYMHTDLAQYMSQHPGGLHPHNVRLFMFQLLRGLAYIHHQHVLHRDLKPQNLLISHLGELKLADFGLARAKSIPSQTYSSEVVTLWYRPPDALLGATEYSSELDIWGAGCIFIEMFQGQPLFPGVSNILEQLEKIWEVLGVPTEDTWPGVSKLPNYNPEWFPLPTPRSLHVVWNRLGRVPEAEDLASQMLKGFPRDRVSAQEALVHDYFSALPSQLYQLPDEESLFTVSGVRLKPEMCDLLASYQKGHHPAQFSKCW

Take PKN2 (UniProt Q16513): the “percent of DMSO control binding” value stood at 100%.

In the case of HCK (UniProt P08631), the “percent of DMSO control binding” value was 100%.

As to WNK1 (UniProt Q9H4A3), the “percent of DMSO control binding” value came to 100%. Next, MAP3K4 (UniProt Q9Y6R4): 77%; “RPS6KA4(Kin.Dom.1-N-terminal) (UniProt O75676)”: 100%; “RSK1(Kin.Dom.2-C-terminal) (UniProt Q15418)”: 93%. Consider SGK3 (UniProt Q96BR1), for which the “percent of DMSO control binding” value is 91%. Consider PAK4 (UniProt O96013), for which the “percent of DMSO control binding” value worked out at 100%. Consider BIKE (UniProt Q9NSY1), for which the “percent of DMSO control binding” value came to 7.4%. Take INSRR (UniProt P14616): the “percent of DMSO control binding” value is 100%.

Consider BTK (UniProt Q06187), for which the “percent of DMSO control binding” value amounted to 87%. As to PIK4CB (UniProt Q9UBF8), the “percent of DMSO control binding” value was found to be 97%. Turning to CTK (UniProt P42679), the “percent of DMSO control binding” value is 74%. Take FGFR4 (UniProt P22455): the “percent of DMSO control binding” value stood at 100%. Consider MAP3K3 (UniProt Q99759), for which the “percent of DMSO control binding” value turned out to be 78%. For the target FLT4 (UniProt P35916), the “percent of DMSO control binding” value came to 100%.

On to WEE2 (UniProt P0C1S8), for which the “percent of DMSO control binding” value was 100%. Next, ROCK1 (UniProt Q13464): 40%; EGFR(G719S) (UniProt P00533): 99%. The same measure for CDK9 (UniProt P50750): 97%; for EPHB1 (UniProt P54762): 100%.

As to ERBB3 (UniProt P21860), the “percent of DMSO control binding” value was 97%. With MAP3K15 (UniProt Q6ZN16), the “percent of DMSO control binding” value came out at 61%. The same measure for PIP5K1A (UniProt Q99755): 17%; for TAK1 (UniProt O43318): 81%; for MLK3 (UniProt Q16584): 100%. On to EPHB4 (UniProt P54760), for which the “percent of DMSO control binding” value is 100%. Take ERBB4 (UniProt Q15303): the “percent of DMSO control binding” value is 100%. On to PFCDPK1(P.falciparum), for which the “percent of DMSO control binding” value is 100%.

As to BRK (UniProt Q13882), the “percent of DMSO control binding” value was 87%. Regarding PIP5K1C (UniProt O60331), the “percent of DMSO control binding” value was found to be 100%. As to LATS2 (UniProt Q9NRM7), the “percent of DMSO control binding” value is 89%. MLK2 (UniProt Q02779): the “percent of DMSO control binding” value worked out at 78%. Take EGFR(E746-A750del) (UniProt P00533): the “percent of DMSO control binding” value came to 99%.

Regarding RSK4(Kin.Dom.1-N-terminal), the “percent of DMSO control binding” value came to 70%. For the target ALK(C1156Y) (UniProt Q9UM73), the “percent of DMSO control binding” value was found to be 57%.

CAMKK2 (UniProt Q96RR4): the “percent of DMSO control binding” value was 100%.

As to MYLK2 (UniProt Q9H1R3), the “percent of DMSO control binding” value worked out at 100%.

As for ERBB2 (UniProt P04626), the “percent of DMSO control binding” value turned out to be 73%. In the case of PRKD3 (UniProt O94806), the “percent of DMSO control binding” value was 100%.

On to DAPK2 (UniProt Q9UIK4), for which the “percent of DMSO control binding” value stood at 16%. Take “RPS6KA5(Kin.Dom.1-N-terminal) (UniProt O75582)”: the “percent of DMSO control binding” value was 100%.

As to PIK3CG (UniProt P48736), the “percent of DMSO control binding” value came out at 100%.

With “RPS6KA5(Kin.Dom.2-C-terminal) (UniProt O75582)”, the “percent of DMSO control binding” value is 97%. The same measure for PRKG1 (UniProt Q13976): 100%; for MEK1 (UniProt Q02750): 62%. With MKNK1 (UniProt Q9BUB5), the “percent of DMSO control binding” value was 88%. Take MET(M1250T) (UniProt P08581): the “percent of DMSO control binding” value was determined as 94%. Next, ACVR2A (UniProt P27037): 100%; CDKL2 (UniProt Q92772): 100%.

On to AMPK-alpha2 (UniProt P54646), for which the “percent of DMSO control binding” value was determined as 100%. Take PFTAIRE2 (UniProt Q96Q40): the “percent of DMSO control binding” value was 100%. Regarding MEK2 (UniProt P36507), the “percent of DMSO control binding” value amounted to 66%. Consider BRAF(V600E), for which the “percent of DMSO control binding” value was 95%. Consider MTOR (UniProt P42345), for which the “percent of DMSO control binding” value amounted to 87%. As to AMPK-alpha1 (UniProt Q13131), the “percent of DMSO control binding” value worked out at 100%. Regarding “RSK1(Kin.Dom.1-N-terminal) (UniProt Q15418)”, the “percent of DMSO control binding” value was found to be 89%. The same measure for ERK3 (UniProt Q16659): 100%; for PRKCH: 100%; for RSK3(Kin.Dom.1-N-terminal): 100%. Regarding TTK (UniProt P33981), the “percent of DMSO control binding” value came to 75%.

With CDKL5 (UniProt O76039), the “percent of DMSO control binding” value was determined as 91%. In the case of SRMS (UniProt Q9H3Y6), the “percent of DMSO control binding” value came out at 70%. Consider “JAK1(JH2domain-pseudokinase) (UniProt P23458)”, for which the “percent of DMSO control binding” value turned out to be 80%. For the target PKN1 (UniProt Q16512), the “percent of DMSO control binding” value stood at 100%.

Regarding PIKFYVE (UniProt Q9Y2I7), the “percent of DMSO control binding” value stood at 83%.

ZAK (UniProt Q9NYL2): the “percent of DMSO control binding” value came to 81%. In the case of EGFR(S752-I759del) (UniProt P00533), the “percent of DMSO control binding” value worked out at 88%. PIP5K2C (UniProt Q8TBX8): the “percent of DMSO control binding” value worked out at 100%. For the target ROS1 (UniProt P08922), the “percent of DMSO control binding” value was found to be 88%. On to IGF1R (UniProt P08069), for which the “percent of DMSO control binding” value came out at 100%. Turning to PFPK5(P.falciparum), the “percent of DMSO control binding” value stood at 100%. On to EGFR(G719C) (UniProt P00533), for which the “percent of DMSO control binding” value turned out to be 100%.

As for LTK (UniProt P29376), the “percent of DMSO control binding” value amounted to 100%. Consider FLT1 (UniProt P17948), for which the “percent of DMSO control binding” value came out at 100%.
